# Assay results reported in PMC7862700, “An all-to-all approach to the identification of sequence-specific readers for epigenetic DNA modifications on cytosine”.
# Experiments:
# Experiment in all cases: DAPPL (digital affinity profiling via proximity ligation, sequencing); 10 mM Tris-HCl pH 7.5, 50 mM NaCl, 1 mM DTT, 4% glycerol, room temperature, 30 min; GST-TFs on glutathione beads, 16-mer random dsDNA library, 0.1% formaldehyde crosslink after washing; high values mean tight binding
# [1] = target: T1, FLI1 (Homo sapiens, UniProt Q01543 1-452); details: protein: recombinant; tags: N-terminal GST; dsDNA, one strand shown
# T1 sequence: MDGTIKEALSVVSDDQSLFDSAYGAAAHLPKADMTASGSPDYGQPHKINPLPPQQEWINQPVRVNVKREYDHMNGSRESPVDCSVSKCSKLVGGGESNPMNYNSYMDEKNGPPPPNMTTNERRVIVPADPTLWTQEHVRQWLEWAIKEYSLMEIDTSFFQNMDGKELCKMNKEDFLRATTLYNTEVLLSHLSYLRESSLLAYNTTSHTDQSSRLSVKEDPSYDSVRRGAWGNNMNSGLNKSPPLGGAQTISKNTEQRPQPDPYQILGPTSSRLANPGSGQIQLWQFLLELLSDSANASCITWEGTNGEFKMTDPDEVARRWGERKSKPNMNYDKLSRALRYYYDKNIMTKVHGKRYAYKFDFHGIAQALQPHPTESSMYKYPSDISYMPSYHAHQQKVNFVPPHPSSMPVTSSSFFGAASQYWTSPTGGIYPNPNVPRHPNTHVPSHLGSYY
# Method in brief: (§1)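 Sequencing on an Illumina NextSeq500 followed washing, crosslinking with 0.1% formaldehyde, proximity ligation (BsaI/T4 ligase, 1 h, 37 °C) and PCR amplification of pools that had been incubated for 30 min at room temperature with 200 nmole of a random double-stranded 16-mer DNA library in Tris/NaCl/DTT/glycerol buffer. Each pool held DNA-barcoded human transcription factors, expressed in yeast as GST fusions and captured on glutathione beads, plus a tag-only sample. Binding signal is a hexamer's read frequency for a factor divided by its frequency in the tag-only sample.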
# [2] = target: T2, ELK1 (Homo sapiens, UniProt P19419 1-428); details: protein: recombinant; tags: N-terminal GST; dsDNA, one strand shown
# T2 sequence: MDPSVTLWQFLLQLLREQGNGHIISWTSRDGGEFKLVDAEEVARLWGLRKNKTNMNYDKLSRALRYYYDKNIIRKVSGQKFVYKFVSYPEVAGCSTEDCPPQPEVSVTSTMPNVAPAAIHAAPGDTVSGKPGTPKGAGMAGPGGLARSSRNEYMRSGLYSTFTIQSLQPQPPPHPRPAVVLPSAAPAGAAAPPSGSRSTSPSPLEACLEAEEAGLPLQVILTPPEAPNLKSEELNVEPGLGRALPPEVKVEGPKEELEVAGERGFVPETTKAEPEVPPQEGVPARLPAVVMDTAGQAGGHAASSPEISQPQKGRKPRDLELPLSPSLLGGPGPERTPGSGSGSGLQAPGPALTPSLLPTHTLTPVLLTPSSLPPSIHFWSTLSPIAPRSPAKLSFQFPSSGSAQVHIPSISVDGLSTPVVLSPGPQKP
# Method in brief: as §1
# [3] = target: T3, GABPA (Homo sapiens, UniProt Q06546 1-454); details: protein: recombinant; tags: N-terminal GST; dsDNA, one strand shown
# T3 sequence: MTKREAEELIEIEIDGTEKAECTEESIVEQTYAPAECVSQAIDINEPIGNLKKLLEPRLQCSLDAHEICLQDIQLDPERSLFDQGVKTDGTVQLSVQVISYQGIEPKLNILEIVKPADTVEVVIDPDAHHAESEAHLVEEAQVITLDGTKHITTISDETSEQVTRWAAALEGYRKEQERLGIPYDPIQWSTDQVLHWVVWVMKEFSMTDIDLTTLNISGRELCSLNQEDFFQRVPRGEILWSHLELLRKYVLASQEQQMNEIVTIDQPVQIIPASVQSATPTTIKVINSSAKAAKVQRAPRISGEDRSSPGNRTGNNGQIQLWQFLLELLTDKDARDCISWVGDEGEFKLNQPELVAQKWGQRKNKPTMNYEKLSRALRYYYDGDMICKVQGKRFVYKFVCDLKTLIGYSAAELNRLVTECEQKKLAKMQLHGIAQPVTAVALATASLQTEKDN
# Method in brief: as §1
# [4] = target: T4, ERG (Homo sapiens, UniProt P11308 1-479); details: protein: recombinant; tags: N-terminal GST; dsDNA, one strand shown
# T4 sequence: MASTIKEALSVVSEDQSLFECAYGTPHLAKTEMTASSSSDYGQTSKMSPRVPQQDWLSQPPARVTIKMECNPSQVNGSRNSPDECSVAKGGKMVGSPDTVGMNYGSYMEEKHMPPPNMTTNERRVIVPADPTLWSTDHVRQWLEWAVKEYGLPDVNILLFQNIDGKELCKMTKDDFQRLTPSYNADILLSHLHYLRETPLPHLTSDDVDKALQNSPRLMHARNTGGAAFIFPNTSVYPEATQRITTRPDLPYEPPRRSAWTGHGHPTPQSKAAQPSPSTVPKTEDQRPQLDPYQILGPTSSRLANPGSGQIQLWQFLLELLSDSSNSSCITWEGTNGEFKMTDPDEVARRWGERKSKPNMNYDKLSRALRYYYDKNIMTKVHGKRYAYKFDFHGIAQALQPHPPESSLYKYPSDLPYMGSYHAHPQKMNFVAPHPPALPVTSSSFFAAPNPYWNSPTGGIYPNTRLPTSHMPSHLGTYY
# Method in brief: as §1
# [5] = target: ELF1 (Homo sapiens, UniProt P32519 1-619); details: protein: recombinant; tags: N-terminal GST; dsDNA, one strand shown
# Method in brief: as §1
# [6] = target: T5, EHF (Homo sapiens, UniProt Q9NZC4 1-300); details: protein: recombinant; tags: N-terminal GST; dsDNA, one strand shown
# T5 sequence: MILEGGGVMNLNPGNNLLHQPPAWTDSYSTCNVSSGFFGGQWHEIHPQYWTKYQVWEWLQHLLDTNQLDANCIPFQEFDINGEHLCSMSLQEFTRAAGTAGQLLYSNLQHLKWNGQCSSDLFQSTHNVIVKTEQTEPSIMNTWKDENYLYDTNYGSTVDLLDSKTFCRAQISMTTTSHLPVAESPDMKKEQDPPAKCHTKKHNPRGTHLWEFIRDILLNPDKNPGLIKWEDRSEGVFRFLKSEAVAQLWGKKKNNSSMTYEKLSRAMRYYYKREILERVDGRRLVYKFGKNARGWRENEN
# Method in brief: as §1
# [7] = target: SPI1 (Homo sapiens, UniProt P17947 1-270); details: protein: recombinant; tags: N-terminal GST; dsDNA, one strand shown
# Method in brief: as §1
# [8] = target: SPIB (Homo sapiens, UniProt Q01892 1-262); details: protein: recombinant; tags: N-terminal GST; dsDNA, one strand shown
# Method in brief: as §1
# [9] = target: T6, ELK3 (Homo sapiens, UniProt P41970 1-407); details: protein: recombinant; tags: N-terminal GST; dsDNA, one strand shown
# T6 sequence: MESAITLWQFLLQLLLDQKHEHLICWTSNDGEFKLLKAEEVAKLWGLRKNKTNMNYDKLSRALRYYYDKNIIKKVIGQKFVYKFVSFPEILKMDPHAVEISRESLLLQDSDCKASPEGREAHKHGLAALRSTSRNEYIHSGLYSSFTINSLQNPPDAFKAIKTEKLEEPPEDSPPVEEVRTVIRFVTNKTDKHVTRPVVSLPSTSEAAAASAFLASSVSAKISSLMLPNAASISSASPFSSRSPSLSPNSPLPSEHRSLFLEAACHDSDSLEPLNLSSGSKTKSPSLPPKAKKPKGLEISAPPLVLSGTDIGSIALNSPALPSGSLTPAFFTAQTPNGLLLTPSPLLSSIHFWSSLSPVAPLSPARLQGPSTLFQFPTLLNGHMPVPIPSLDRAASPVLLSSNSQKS
# Method in brief: as §1
# [10] = target: T7, FEV (Homo sapiens, UniProt Q99581 1-238); details: protein: recombinant; tags: N-terminal GST; dsDNA, one strand shown
# T7 sequence: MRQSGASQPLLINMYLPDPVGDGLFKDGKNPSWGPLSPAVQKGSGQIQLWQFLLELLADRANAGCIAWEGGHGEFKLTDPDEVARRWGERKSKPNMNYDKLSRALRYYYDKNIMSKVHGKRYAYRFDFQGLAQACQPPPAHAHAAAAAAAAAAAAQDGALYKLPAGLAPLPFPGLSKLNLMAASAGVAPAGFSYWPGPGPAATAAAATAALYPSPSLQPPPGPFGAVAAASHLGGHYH
# Method in brief: as §1
# [11] = target: ETV5 (Homo sapiens, UniProt P41161 1-510); details: protein: recombinant; tags: N-terminal GST; dsDNA, one strand shown
# Method in brief: as §1
# [12] = target: HSF1 (Homo sapiens, UniProt Q00613 1-529); details: protein: recombinant; tags: N-terminal GST; chain copies: 3; dsDNA, one strand shown
# Method in brief: as §1
# [13] = target: T8, SPIC (Homo sapiens, UniProt Q8N5J4 1-248); details: protein: recombinant; tags: N-terminal GST; dsDNA, one strand shown
# T8 sequence: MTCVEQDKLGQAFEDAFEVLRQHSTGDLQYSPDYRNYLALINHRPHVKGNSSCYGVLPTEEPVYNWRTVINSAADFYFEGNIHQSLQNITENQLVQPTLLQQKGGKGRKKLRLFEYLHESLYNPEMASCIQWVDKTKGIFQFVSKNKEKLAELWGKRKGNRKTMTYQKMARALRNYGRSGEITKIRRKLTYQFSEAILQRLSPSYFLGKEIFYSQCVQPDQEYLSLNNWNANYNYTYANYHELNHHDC
# Method in brief: as §1
# [14] = target: ELF4 (Homo sapiens, UniProt Q99607 1-663); details: protein: recombinant; tags: N-terminal GST; dsDNA, one strand shown
# Method in brief: as §1
# [15] = target: T9, ELK4 (Homo sapiens, UniProt P28324-2 1-405); details: protein: recombinant; tags: N-terminal GST; dsDNA, one strand shown
# T9 sequence: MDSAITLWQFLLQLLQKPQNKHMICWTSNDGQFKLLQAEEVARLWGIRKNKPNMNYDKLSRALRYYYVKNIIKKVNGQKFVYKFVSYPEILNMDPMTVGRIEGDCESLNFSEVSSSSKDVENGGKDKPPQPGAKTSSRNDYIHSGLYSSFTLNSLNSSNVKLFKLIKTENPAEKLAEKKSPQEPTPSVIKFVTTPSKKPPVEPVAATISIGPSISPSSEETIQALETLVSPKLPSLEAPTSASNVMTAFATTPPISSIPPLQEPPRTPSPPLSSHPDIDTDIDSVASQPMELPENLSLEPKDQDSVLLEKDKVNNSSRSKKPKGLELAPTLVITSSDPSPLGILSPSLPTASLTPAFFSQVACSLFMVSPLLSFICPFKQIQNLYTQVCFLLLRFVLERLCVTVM
# Method in brief: as §1
# [16] = target: T10, ETV2 (Homo sapiens, UniProt O00321 1-342); details: protein: recombinant; tags: N-terminal GST; dsDNA, one strand shown
# T10 sequence: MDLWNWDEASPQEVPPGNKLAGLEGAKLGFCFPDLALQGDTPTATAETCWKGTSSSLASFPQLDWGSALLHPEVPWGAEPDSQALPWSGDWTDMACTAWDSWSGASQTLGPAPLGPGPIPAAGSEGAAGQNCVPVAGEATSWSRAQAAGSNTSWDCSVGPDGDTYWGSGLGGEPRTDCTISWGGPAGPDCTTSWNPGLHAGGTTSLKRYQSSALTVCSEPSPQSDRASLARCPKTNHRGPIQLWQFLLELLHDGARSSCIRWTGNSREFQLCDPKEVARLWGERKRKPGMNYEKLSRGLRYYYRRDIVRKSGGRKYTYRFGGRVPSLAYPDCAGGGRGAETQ
# Method in brief: as §1
# [17] = target: T11, ELF3 (Homo sapiens, UniProt P78545 1-371); details: protein: recombinant; tags: N-terminal GST; dsDNA, one strand shown
# T11 sequence: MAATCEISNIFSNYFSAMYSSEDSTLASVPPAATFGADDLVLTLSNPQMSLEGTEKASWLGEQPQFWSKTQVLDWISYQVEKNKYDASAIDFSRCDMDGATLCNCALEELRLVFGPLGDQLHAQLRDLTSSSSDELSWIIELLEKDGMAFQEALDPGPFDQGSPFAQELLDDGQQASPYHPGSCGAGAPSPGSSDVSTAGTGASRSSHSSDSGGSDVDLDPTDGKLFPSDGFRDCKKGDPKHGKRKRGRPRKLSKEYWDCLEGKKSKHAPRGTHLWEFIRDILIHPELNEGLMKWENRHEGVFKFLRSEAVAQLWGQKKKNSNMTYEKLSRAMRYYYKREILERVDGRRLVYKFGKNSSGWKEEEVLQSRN
# Method in brief: as §1
# [18] = target: CRX (Homo sapiens, UniProt O43186 1-299); details: protein: recombinant; tags: N-terminal GST; dsDNA, one strand shown
# Method in brief: as §1
# [19] = target: ETV1 (Homo sapiens, UniProt P50549 1-477); details: protein: recombinant; tags: N-terminal GST; dsDNA, one strand shown
# Method in brief: as §1
# Sequence of CRX (O43186 whole entry): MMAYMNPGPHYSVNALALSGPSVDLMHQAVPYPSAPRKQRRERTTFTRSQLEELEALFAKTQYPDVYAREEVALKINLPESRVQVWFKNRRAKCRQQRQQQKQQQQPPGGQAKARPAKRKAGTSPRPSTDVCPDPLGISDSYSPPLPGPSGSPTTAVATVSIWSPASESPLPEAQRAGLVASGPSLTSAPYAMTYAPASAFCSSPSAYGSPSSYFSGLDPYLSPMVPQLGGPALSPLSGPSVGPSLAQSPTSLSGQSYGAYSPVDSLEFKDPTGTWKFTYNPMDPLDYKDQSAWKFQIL
# Sequence of ELF1 (P32519 whole entry): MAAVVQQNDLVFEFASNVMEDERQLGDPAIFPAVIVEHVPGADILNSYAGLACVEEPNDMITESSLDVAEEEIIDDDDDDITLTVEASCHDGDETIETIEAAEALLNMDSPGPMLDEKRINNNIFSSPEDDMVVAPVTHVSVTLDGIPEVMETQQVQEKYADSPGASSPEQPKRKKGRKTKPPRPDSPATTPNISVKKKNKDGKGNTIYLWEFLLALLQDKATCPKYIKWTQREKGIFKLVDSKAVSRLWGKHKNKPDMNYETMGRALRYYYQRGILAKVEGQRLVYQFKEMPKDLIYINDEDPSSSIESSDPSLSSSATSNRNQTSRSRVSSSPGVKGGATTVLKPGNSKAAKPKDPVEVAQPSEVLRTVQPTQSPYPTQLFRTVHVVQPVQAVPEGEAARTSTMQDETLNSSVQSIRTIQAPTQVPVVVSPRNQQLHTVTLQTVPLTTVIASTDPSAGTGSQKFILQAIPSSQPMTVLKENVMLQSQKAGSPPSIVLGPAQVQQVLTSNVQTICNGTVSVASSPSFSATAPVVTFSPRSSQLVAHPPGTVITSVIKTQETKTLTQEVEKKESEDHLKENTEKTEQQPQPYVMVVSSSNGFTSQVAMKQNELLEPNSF
# Sequence of ELF4 (Q99607 whole entry): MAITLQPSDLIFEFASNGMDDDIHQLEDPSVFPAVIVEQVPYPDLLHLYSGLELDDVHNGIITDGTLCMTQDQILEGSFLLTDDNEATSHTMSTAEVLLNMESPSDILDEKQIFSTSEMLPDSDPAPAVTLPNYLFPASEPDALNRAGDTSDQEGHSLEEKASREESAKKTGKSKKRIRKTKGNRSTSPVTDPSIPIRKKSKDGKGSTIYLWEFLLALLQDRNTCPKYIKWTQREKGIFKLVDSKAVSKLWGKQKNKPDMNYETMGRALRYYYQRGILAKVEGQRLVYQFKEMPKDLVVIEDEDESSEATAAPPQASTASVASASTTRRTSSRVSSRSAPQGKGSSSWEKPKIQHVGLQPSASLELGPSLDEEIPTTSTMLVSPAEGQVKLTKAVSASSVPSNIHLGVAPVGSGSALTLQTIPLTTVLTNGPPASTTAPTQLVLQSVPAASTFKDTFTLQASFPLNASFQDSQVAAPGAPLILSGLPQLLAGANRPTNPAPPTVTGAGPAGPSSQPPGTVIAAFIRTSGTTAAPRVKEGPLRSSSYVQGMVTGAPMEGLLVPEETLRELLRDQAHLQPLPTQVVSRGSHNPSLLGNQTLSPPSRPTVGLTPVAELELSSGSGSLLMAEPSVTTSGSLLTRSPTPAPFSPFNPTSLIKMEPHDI
# Sequence of SPIB (Q01892 whole entry): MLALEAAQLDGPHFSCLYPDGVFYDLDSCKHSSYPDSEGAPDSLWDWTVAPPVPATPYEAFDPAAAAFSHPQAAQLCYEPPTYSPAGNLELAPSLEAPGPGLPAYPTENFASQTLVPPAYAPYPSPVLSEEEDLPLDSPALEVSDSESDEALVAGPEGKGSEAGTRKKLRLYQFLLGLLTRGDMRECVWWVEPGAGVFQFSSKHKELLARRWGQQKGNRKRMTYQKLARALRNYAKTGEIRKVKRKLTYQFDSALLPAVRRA
# Sequence of HSF1 (Q00613 whole entry): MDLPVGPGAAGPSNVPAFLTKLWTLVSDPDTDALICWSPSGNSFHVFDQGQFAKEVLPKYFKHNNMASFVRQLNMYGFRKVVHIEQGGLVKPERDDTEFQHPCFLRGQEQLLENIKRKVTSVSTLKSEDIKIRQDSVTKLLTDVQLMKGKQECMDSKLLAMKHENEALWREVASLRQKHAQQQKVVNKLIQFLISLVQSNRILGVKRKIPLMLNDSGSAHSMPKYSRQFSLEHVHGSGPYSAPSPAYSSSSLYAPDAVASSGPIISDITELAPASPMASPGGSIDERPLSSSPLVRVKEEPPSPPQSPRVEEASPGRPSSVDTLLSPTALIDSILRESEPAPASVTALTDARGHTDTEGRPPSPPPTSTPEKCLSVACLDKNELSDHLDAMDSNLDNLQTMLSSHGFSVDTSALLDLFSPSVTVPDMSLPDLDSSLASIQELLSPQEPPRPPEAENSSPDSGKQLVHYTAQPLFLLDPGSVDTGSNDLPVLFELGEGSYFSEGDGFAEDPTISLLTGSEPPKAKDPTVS
# Sequence of ETV5 (P41161 whole entry): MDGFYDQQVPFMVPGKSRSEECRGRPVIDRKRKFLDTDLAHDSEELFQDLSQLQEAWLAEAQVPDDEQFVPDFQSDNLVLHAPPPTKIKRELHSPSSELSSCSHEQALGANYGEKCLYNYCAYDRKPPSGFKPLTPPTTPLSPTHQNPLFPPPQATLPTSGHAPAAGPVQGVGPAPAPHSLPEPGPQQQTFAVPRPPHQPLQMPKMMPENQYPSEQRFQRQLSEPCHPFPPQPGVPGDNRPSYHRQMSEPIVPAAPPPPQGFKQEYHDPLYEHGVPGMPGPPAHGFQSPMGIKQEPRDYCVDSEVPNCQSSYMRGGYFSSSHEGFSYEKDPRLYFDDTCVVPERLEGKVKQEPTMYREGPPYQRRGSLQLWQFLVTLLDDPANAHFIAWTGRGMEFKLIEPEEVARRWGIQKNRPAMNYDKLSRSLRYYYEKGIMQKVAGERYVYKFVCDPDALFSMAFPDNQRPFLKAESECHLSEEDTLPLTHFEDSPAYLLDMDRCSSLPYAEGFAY
# Sequence of ETV1 (P50549 whole entry): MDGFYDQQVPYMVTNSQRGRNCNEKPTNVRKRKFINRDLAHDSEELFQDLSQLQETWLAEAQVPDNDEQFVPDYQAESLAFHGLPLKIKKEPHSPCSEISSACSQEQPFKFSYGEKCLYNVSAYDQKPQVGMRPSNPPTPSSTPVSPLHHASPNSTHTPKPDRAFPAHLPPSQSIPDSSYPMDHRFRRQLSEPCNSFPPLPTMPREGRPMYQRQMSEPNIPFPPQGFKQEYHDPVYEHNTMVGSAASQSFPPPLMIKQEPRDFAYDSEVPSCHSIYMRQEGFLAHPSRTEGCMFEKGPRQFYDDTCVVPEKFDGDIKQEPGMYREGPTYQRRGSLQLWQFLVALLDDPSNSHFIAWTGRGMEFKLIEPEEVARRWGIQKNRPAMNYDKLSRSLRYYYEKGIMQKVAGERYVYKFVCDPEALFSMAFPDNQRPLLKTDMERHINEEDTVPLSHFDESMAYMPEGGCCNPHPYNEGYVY
sequence,measurement,setting,value
TATCTC,binding signal,[1],"1.19 fold enrichment (6-mer frequency, TF over GST control)"
same,binding signal,[2],"1.32 fold enrichment (6-mer frequency, TF over GST control)"
same,binding signal,[3],"1.39 fold enrichment (6-mer frequency, TF over GST control)"
same,binding signal,[4],"1.18 fold enrichment (6-mer frequency, TF over GST control)"
same,binding signal,[5],"1.29 fold enrichment (6-mer frequency, TF over GST control)"
same,binding signal,[6],"1.35 fold enrichment (6-mer frequency, TF over GST control)"
same,binding signal,[7],"1.15 fold enrichment (6-mer frequency, TF over GST control)"
same,binding signal,[8],"1.38 fold enrichment (6-mer frequency, TF over GST control)"
same,binding signal,[9],"1.25 fold enrichment (6-mer frequency, TF over GST control)"
same,binding signal,[10],"1.27 fold enrichment (6-mer frequency, TF over GST control)"
same,binding signal,[11],"1.2 fold enrichment (6-mer frequency, TF over GST control)"
same,binding signal,[12],"1.45 fold enrichment (6-mer frequency, TF over GST control)"
same,binding signal,[13],"1.21 fold enrichment (6-mer frequency, TF over GST control)"
same,binding signal,[14],"1.21 fold enrichment (6-mer frequency, TF over GST control)"
same,binding signal,[15],"1.27 fold enrichment (6-mer frequency, TF over GST control)"
same,binding signal,[16],"1.18 fold enrichment (6-mer frequency, TF over GST control)"
same,binding signal,[17],"1.16 fold enrichment (6-mer frequency, TF over GST control)"
same,binding signal,[18],"1.76 fold enrichment (6-mer frequency, TF over GST control)"
same,binding signal,[19],"1.3 fold enrichment (6-mer frequency, TF over GST control)"
